Rows were chosen to be rich in hits. Some 27% of all compounds tested hit in one or more screens of this group.
Pyk2 oligo antag = antagonists of human Pyk2 oligomerization; Q14289; Q293 cells, Pyk2 FERM NanoBiT luminescence; stronger effect = lower value; z-score (the deposit names both 25 µM and 10 µM); actives 0.83% (n = 99,000); AID 1347419;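 active = Z-score of -3 or lower, scaled per plate to the spread of control and sample wells; inactive = z-score above -3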;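 also: negative z-score means lost luminescence so less FERM oligomerization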
Cav32 inh = blocks human Cav3.2 T-type calcium channel. O95180. Cav3.2-expressing cells, Fluo-4 calcium fluorescence FDSS; stronger effect = lower value. B-score at 10 µM. actives 4% (n = 100,000);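 active = single-dose well whose peak fluorescence ratio is a statistical outlier from its plate by either plate-standardised score or position-corrected B-score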
CYP2C9 act = CYP2C9 (human) activation. recombinant CYP2C9, luciferin-H conversion, luminescence; stronger effect = higher value; factor 1 = untreated enzyme, 0 = blocked. AID 1024. P11712. activation factor at 5 µM. actives 1.4% (n = 96,000);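 active = activation factor of 2 or more for CYP2C9 at a 5 µM dose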;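 also: 0 = sulfaphenazole-blocked wells and 1 = vehicle-only wells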
CYP2C9 inh = blocks human cytochrome P450 2C9; CYP2C9 Supersomes, luciferin-H conversion, luminescence; inhibition, % at 5 µM; actives 20% (n = 96,000); AID 777;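 active = blocking of liver enzyme CYP2C9 beyond about 50% at 5 µM, limit read from the data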
CYP2C19 activ = cytochrome P450 2C19 (human) activation; P33261; recombinant CYP2C19, luciferin-H EGE luminescence; stronger effect = higher value; 0 = fully inhibited enzyme, 1 = untreated enzyme; activation factor at 5 µM; 96,000 tested, under 10 active; AID 1025;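 active = activation factor of at least 2 at 5 µM in the primary screen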;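 also: 0 = wells with 2.5 mM tranylcypromine and 1 = vehicle-only wells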
CYP2C19 inh = blocks human cytochrome P450 2C19. P33261. CYP2C19 Supersomes, luciferin-H EGE luminescence, 30 min. inhibition, % at 5 µM. actives 21% (n = 96,000). AID 778;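 active = CYP2C19 inhibition above a set limit at 5 µM in the primary screen, cut at about 50% in these data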;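 also: plate controls were negative control wells for no effect and 2.5 mM tranylcypromine positive control for full effect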
An asterisk follows results filed as active; · = no result given.

SMILES	Pyk2 oligo antag	Cav32 inh	CYP2C9 act	CYP2C9 inh	CYP2C19 activ	CYP2C19 inh
O=C1CCCC2=C1C(Cc1ccccc1)C1=C(CCCC1=O)O2	-0.39	1.4	0.8	23	0.2	82*
Cc1ccc(C)c(Oc2nnnn2-c2ccccc2)c1	-0.74	-2.4	0.6	43	0.1	93*
Cc1ccccc1-c1nnn(CC(=O)NCc2ccc3c(c2)OCO3)n1	-0.29	-0.59	0.2	82*	0.5	47
Cc1cc(-c2cc(-c3ccccc3)on2)nc(NC2CCCC2)n1	·	0.44	·	·	·	·
CCC(C)(C)n1nnnc1C(C(C)C)N1CCSCC1 (centres undefined)	-0.22	-0.92	0.8	20	0.6	41
COc1ccccc1-c1c(C)nn2c(N3CCN(c4ccccc4OC)CC3)cc(C)nc12	·	-1.4	0.5	50	0.2	76*
Oc1cc2c(cc1O)C1c3ccc(O)c(O)c3OCC1(O)C2 (centres undefined)	·	0.51	·	·	·	·
O=C(CN1CCN(Cc2ccc(F)cc2Cl)C1=O)NCCc1ccccc1	·	-0.0083	0.4	58*	0.5	54*
O=C(NCc1ccccc1)c1cc(S(=O)(=O)N2CCOCC2)ccc1F	2.1	0.93	0.9	9	0.9	14
CC(OC(=O)c1cccs1)C(=O)NCc1cccs1 (centres undefined)	0.68	0.21	0.4	62*	0	95*
Cn1c(C(=O)O)c(CC(=O)Nc2ccc3c(c2)OCCO3)c2ccccc21	-0.87	0.33	0.3	65*	0.4	59*
CC1CC(C)CN(C(=O)c2cc3c(s2)CCC3)C1 (centres undefined)	-0.57	-0.92	0.9	11	0.9	6
COc1cc(C)nc(Oc2ccc(OCCOc3ccc(C)cc3)nn2)n1	0.85	-1.5	0.5	48	0.6	35
c1ccc2c(c1)[nH]c1c(N3CCCC3)ncnc12	0.83	·	1.1	-6	1	3
CC(C)(C)OC(=O)N1CCC(C(=O)N2CCC[C@H]2C(=O)O)CC1	0.5	0.35	1	-2	1	-2
CCCOC(=O)c1ccc(NC(=O)/C=C/c2cccs2)cc1	-1.4	·	·	·	·	·
Cc1cccc(-n2ccnc2SCC(=O)Nc2nccs2)c1	-0.76	0.15	0.5	49	0.4	60*
Cc1noc(/C=C/N(C)C)c1S(=O)(=O)N1CCCC(C(=O)NCc2ccccc2Cl)C1 (centres undefined)	-0.27	·	0.2	78*	0.8	24
COc1cc(C2c3c(oc4ccccc4c3=O)C(=O)N2c2ccc(C)cn2)ccc1O (centres undefined)	·	0.6	0.3	68*	0.9	9
O=C(Nc1ccccc1)c1ccc(NC2CCCCC2)c(S(=O)(=O)N2CCOCC2)c1	-2.4	-2.6	0.2	82*	0.2	83*
CCOC(=O)c1ccc(NC(=O)CC2SCCNC2=O)cc1 (centres undefined)	-0.34	-0.051	1.2	-20	1	3
O=C(c1ccccc1)N1CCN(CC2CC=CCC2)CC1 (centres undefined)	-0.07	0.61	0.2	78*	0.4	57*
Cc1oc2cc(O)ccc2c(=O)c1N1C(=O)c2ccccc2C1=O	-1.1	-0.44	2.2*	-118	1.1	-8
CC(C)(C)C(=O)C(Cc1ccccc1Cl)n1cncn1 (centres undefined)	-0.01	0.31	0.9	12	0.4	60*
CCN=C1SC(CC(=O)Nc2sc(C)c(C)c2C(=O)OC)C(=O)N1CC (centres undefined)	-1.5	-1.8	0.8	17	0.6	42
SMILES	Pyk2 oligo antag	Cav32 inh	CYP2C9 act	CYP2C9 inh	CYP2C19 activ	CYP2C19 inh
O=S(=O)(c1ccccc1)c1nc(-c2cccs2)oc1NCC1CCCO1 (centres undefined)	-0.76	-2.9	1	-2	0.9	12
Cc1cccc(N(C(=O)c2ccc(Cl)cc2)C2CS(=O)(=O)CC2OC(=O)c2ccc(Cl)cc2)c1 (centres undefined)	-0.61	-2.1	0.6	40	1	4
CC(Oc1ccc(Cl)cc1)c1ccnn1S(=O)(=O)c1ccccc1 (centres undefined)	-0.1	-6.1*	0.6	38	0.2	82*
COC(=O)CN1CCN(C(c2ccccc2)c2ccccc2)CC1	-0.53	1.3	1.2	-16	1	-5
CCCCCCCCCCCCCCCC(=O)OC[C@H](COP(=O)([O-])OCC[N+](C)(C)C)OC(=O)CCCCCCCCCCCCCCC	·	0.14	·	·	·	·
CCOc1cc(C2NC(=O)NC(C)=C2C(C)=O)cc(Cl)c1OCC(=O)O (centres undefined)	0.14	·	0.9	13	1	-1
COc1ccc(/C=C(/C(=O)Nc2ccccc2C(=O)NC(C)C)c2ccccc2)cc1	-0.94	·	0.4	60*	0.6	43
CCOc1ccc2nc(NS(C)(=O)=O)sc2c1	0.57	-0.76	0.7	29	1	-1
Cc1[nH]c2ccccc2c1Cc1nnc(SCc2ccccc2)o1	·	-8.6*	0.7	27	0.3	69*
CCOC(=O)C1CCN(C(=O)C2CCCCC2)CC1	-0.55	0.74	0.9	8	0.8	18
O=C(Nc1ccc2ccccc2c1)[C@@H]1C[C@H]1[C@@H](NP(=O)(c1ccccc1)c1ccccc1)c1ccccc1	·	-1.7	·	·	·	·
Cc1cccc(N(CC(=O)Nc2ccc(F)cc2)S(C)(=O)=O)c1	-0.71	-0.16	0.2	82*	0	96*
CN(CC(=O)NC1CCCCCCC1)S(=O)(=O)c1cccc2cccnc12	·	-0.32	1.1	-10	0.2	75*
Cc1cccc(Oc2nc(-c3ccccc3)cc(C)c2S(C)(=O)=O)c1C	0.04	-3.9*	0.1	93*	0.4	63*
CCc1cccc(NC(=O)CSC2=NS(=O)(=O)c3ccccc32)c1	·	-5.4*	0.9	13	0.8	24
Oc1c(Br)cc(C2N=C(c3ccccc3Cl)NO2)cc1Br (centres undefined)	0.02	0.12	0.8	24	0.7	26
Nc1cc(C(=O)c2cccs2)ccc1Cl	-0.3	-0.014	0.6	41	0.1	87*
Cc1ccc(CC2(O)CC(C)N(C)CC2C)c(C)c1 (centres undefined)	-0.12	-0.12	1	3	1	5
CS(=O)(=O)N(CC(=O)Nc1cccnc1)c1ccc2c(c1)OCCO2	-0.58	0.57	0.9	6	0.9	8
Cn1cc(S(=O)(=O)CC(=O)Nc2ccc(Br)cc2)c2ccccc21	·	-1.3	1	-1	0	99*
CCC1(C)Cc2c(c(=O)n(-c3ccccc3)c3ncnc(N)c23)CO1 (centres undefined)	-0.22	0.55	1	-4	1.2	-15
COc1cccc2sc(Nc3nnc(-c4cccs4)o3)nc12	-0.11	-5.6*	1	3	1.1	-11
Cc1ccccc1-n1c(=O)cc(N2CCN(Cc3ccccc3)CC2)[nH]c1=O	·	1.1	1.2	-19	1.1	-14
c1ccc(-c2csc(Nc3cccnc3)n2)nc1	0.03	-0.19	0.3	68*	0.3	67*
N#CC1=C(N)N(c2ccccc2)C(c2cccc([N+](=O)[O-])c2)C1(C#N)C#N (centres undefined)	-0.87	-6.6*	0.5	53*	0.6	38
C=CCn1c(SCC(=O)Nc2cc(C)on2)nc2sc(CC)cc2c1=O	-2	-0.036	0.3	72*	0.9	5

Screening data (PubChem)
